AmpC no deterg = AmpC beta-lactamase inhibition without detergent; P00811; AmpC nitrocefin hydrolysis, absorbance 480 nm, 0.0001% Triton; Potency, µM (series often up to 57.1 µM), most hits filed as inhibitors; 330,000 tested, 0.52% active; AID 485341; note: nearly all actives have a fitted effect of over 20% in size
Target sequence (P00811 whole entry, looked up): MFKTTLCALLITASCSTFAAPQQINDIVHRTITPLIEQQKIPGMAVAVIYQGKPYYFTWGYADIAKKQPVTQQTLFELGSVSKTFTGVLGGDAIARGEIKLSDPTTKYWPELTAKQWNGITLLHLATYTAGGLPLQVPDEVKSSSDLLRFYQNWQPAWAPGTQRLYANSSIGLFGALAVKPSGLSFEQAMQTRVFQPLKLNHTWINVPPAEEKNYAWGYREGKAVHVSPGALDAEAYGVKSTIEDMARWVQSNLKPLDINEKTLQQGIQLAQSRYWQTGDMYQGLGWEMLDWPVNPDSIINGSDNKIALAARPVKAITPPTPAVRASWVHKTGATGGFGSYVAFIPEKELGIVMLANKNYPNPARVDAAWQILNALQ
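AmpC (5.3 nM in the dispensed reagent) in 20 mM phosphate pH 7.0 with 0.01% (detergent screen) or 0.0001% Triton X-100 was preincubated with compounds for 15 min at room temperature. Nitrocefin was then added from an 800 uM solution, and hydrolysis was followed at 480 nm.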
Giardia FBPA inh = inhibitors of Giardia lamblia fructose-1,6-bisphosphate aldolase. AID 2451. A8B2U2. purified Giardia FBPA. 290,000 tested, 0.71% active. Potency, µM (highest dose often 59.6 µM), most hits filed as inhibitors; note: nearly all actives have a fitted effect of over 55% in size
Target sequence (A8B2U2 whole entry, looked up): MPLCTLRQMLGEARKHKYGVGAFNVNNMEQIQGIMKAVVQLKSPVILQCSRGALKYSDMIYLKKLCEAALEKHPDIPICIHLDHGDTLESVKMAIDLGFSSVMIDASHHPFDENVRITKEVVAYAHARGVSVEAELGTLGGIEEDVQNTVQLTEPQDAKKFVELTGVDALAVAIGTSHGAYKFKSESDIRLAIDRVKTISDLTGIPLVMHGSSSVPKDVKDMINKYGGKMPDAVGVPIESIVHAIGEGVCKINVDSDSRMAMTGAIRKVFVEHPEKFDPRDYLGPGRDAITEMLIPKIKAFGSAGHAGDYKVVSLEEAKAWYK
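Giardia FBPA (40 nM reagent) was preincubated 10 min at RT with compound (up to 57.5 uM final), then substrate plus GAPDH/TPI/NAD/arsenate coupling system with diaphorase/resazurin was added; resorufin fluorescence (525/598 nm) was read after 20 min.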
Sm TGR inh = S. mansoni TGR enzyme inhibition | Q962Y6 | purified TGR, DTNB reduction, TNB absorbance 405 nm | Potency, µM (top dose mostly 114 µM), actives largely listed as inhibitors | 360,000 tested, 3% active; note: nearly all actives have a fitted effect of over 60% in size
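TGR 20 nM + NADPH 100 uM (dispensed conc.), cpd preinc 15 min RT; start with NADPH (500 uM addition) then DTNB (15 mM addition). Kinetic TNB absorbance, 405 nm filter. Four-parameter Hill fit across titration.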
AmpC detergent = blocks E. coli AmpC beta-lactamase in detergent assay | Potency, µM (highest dose often 114 µM), usual class: inhibitors | P00811 | AmpC hydrolysis of nitrocefin, absorbance 480 nm, 0.01% Triton | AID 485294 | 370,000 tested, 0.041% active; note: nearly all actives have a fitted effect of over 25% in size
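20 mM phosphate pH 7.0 + 0.01% (detergent screen) or 0.0001% Triton X-100; 5.3 nM AmpC reagent; cpd preinc 15 min RT; nitrocefin (800 uM stock) to start; A480 q20 s × 4 min; Activity was normalised to no-enzyme and no-compound control wells.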
RE007 growth inh = less growth of the S. pombe RE007 Vpr strain; S. pombe RE007 Vpr strain, BacTiter-Glo ATP luminescence, 24 h; Potency, µM (doses to about 92.2 µM), usual class: inhibitors; 360,000 tested, 0.21% active; active = well fitted falling curve with a large enough effect; inconclusive = small, poorly fitted or top-dose-only effect; inactive = no such curve, though single readings can be large or run the other way; note: nearly all actives have a fitted effect of over 50% in size
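Fission yeast strain RE007, carrying one chromosomally integrated HIV-1 vpr copy, was seeded at OD 0.01 in PMG+AL medium with 23 nL pinned compound. After 24 h at 30 °C and 99% humidity, viability was read by BacTiter-Glo luminescence.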
A number is an active result; . = inactive; ? = inconclusive; / = no result shown; [ ] = dose if it differs, or a comment. Rows were chosen to be rich in hits. Some 3.4% of all compounds tested hit in one or more screens of this group. Unless noted, calls come from the whole dose curve; as a rule, active = well fitted curve in the direction sought with a large enough effect; inconclusive = small, poorly fitted or top-dose-only effect, or another doubt; inactive = no such curve, though single readings can be large; an effect the other way counts as inactive or inconclusive.

SMILES	AmpC no deterg	Giardia FBPA inh	Sm TGR inh	AmpC detergent	RE007 growth inh
CCc1nnc(NS(=O)(=O)c2ccc(NC(=S)NC(=O)c3ccncc3)cc2)s1	.	.	20µM	.	.
COc1cc(/C=C2/CCCC(C(=O)C(F)(F)F)=C2O)ccc1O	.	.	35µM	.	.
Cn1cnc2ncnc(Oc3ccc(Br)cc3)c21	/	/	/	/	.
O=C1C(Cl)=C(NS(=O)(=O)c2ccc([N+](=O)[O-])cc2)C(=O)c2ccccc21	.	.	0.89µM	?	.
COc1ccc(/C=C2\CCCC(C(=O)C(F)(F)F)=C2O)cc1OC	.	?	32µM	.	/
Cc1ccc(CN(C)C(=O)COC(=O)CSc2ccc(C(N)=O)cc2[N+](=O)[O-])cc1	.	/	.	.	.
S=c1nccc(-c2ccc3c(c2)CCO3)[nH]1	.	.	35µM	.	.
Cc1nc(N2CCOCC2)nc(Oc2ccccc2)c1[N+](=O)[O-]	.	.	7.1µM	.	.
CCN(CC)CCNc1nc2c(c(=O)[nH]c(=O)n2C)n1CCCc1ccccc1	.	.	.	.	.
CCOc1cc(/C=C2/C(=O)NC(=O)N(c3ccc(CC)cc3)C2=O)ccc1OC(=O)c1cccs1	.	.	35µM	.	.
Cc1ccc(S(=O)(=O)N2CCC(C(=O)N[C@@H](Cc3ccccc3)C(=O)O)CC2)cc1	.	.	79.4µM	.	.
Cc1ccc(C)c(N2CCN(C(=O)CCc3nc(-c4cccc(Br)c4)no3)CC2)c1	.	/	/	/	.
COC(=O)Nc1ccc(N=C(N)N[N+](=O)[O-])cc1	.	.	.	.	.
O=C(CSCc1c(F)cccc1Cl)NCCSCc1ccco1	.	.	/	.	.
O=C(CN(c1ccc(F)cc1)S(=O)(=O)c1ccc2c(c1)OCCO2)NCc1cccnc1	.	.	.	.	.
CCN1/C(=C/C=C/c2oc3ccc4ccccc4c3[n+]2CC)Oc2ccc3ccccc3c21	.	.	/	.	13µM
Cc1nn(C)cc1/C=N/NC(=O)Cn1nccc1C	.	.	.	.	.
Cc1cc(C)c(C#N)c(OCc2ccc(Cl)nc2)n1	.	.	89µM	.	.
Cc1ccc(CNS(=O)(=O)c2ccc(C(F)(F)F)cc2)n1C	.	.	16µM	.	.
O=C(O)c1ccccc1C(=O)N1CCN(c2ccccc2)CC1	.	.	35µM	.	.
CCOC(=O)C1=C(C)NC(=S)NC1c1ccc(-c2ccc(Cl)cc2)o1 (stereo not given)	.	.	22.4µM	.	.
N#C/C(=C/c1ccc(N2CCOCC2)o1)c1ccc(Br)cc1	.	/	2µM	.	.
COc1ccc(S(=O)(=O)N=C2C=C(C)C(=O)C(C)=C2)cc1	.	.	32µM	.	.
O=C(NC(=S)Nc1ccc(N2CCOCC2)cc1)c1cccc([N+](=O)[O-])c1	.	.	39.8µM	.	/
Cc1cc(C)c2c(c1)/C(=C/C(=O)c1ccc(Br)s1)C(=O)N2	.	.	.	.	.
SMILES	AmpC no deterg	Giardia FBPA inh	Sm TGR inh	AmpC detergent	RE007 growth inh
Cc1ccc(-c2nc3n(n2)Cc2ccccc2-3)cc1	.	.	.	.	?
COC(=O)C1=C(C)NC(=O)NC1c1ccco1 (stereo not given)	.	.	.	.	.
O=[N+]([O-])c1cccc(-c2ccc(/C=N/NC(=S)Nc3ccccc3)o2)c1	?	.	.	?	.
COc1nsnc1NS(=O)(=O)c1ccc(NC(=S)NC(=O)c2cccnc2)cc1	.	.	/	.	.
Cn1ncc(S(=O)(=O)Cc2ccccc2)c(Cl)c1=O	.	.	0.16µM	.	.
CC(C)=CC1C=C(C)C(C)C2C(=O)NNC(=O)C12 (stereo not given)	.	.	.	.	.
COc1ccc(OC(C)C(=O)NC2CCCCCCC2)cc1 (stereo not given)	/	/	/	/	.
Cc1ccc(NC(=S)NC2CCSc3ccccc32)cc1C (stereo not given)	11µM	/	.	.	.
Cc1cccc(C(=O)NC(=S)Nc2ccc(S(=O)(=O)N3CCN(C)CC3)cc2)c1	.	?	?	.	.
Cc1nnc(N/N=C/c2ccc(O)c([N+](=O)[O-])c2)[nH]c1=O	.	.	.	.	.
O=C(Nc1ccc(Cl)cc1)[C@@H]1[C@@H]2C(=O)N(c3cccc(F)c3)C(=O)[C@@H]2[C@H]2C=CC=NN21	.	.	22µM	.	.
Cc1nc(NC(=O)CCl)sc1C(=O)N(C)C	.	.	16µM	.	.
NS(=O)(=O)c1ccc(CNC(=S)Nc2ccc(F)c(Cl)c2)cc1	.	.	?	.	.
CCn1cc(/C=C/C(=O)Nc2ccn(Cc3c(F)c(F)cc(F)c3F)n2)cn1	.	.	.	?	.
Nc1c(N(Cc2ccco2)C(=O)COc2ccccc2Cl)c(=O)[nH]c(=O)n1Cc1ccccc1	.	/	50.1µM	.	.
CCOC(=O)[C@]12CCC=C1N(Cc1ccc3c(c1)OCO3)C(=O)[C@H](CC(=O)N1CCCC1)C2	/	/	/	/	.
COc1ccc(NC(=O)CSc2nc3c(c(=O)n2-c2ccccc2OC)SCC3)cc1	35µM	.	.	.	.
Cc1cc(Cl)ccc1NC(=S)Nc1cccnc1	.	.	18µM	.	.
COc1ccc(C(=O)O)cc1S(=O)(=O)Nc1ccc(C)cc1	.	.	.	.	.
COc1ccc(N2CCN(C(=O)CCS(=O)(=O)c3ccc(C)cc3)CC2)cc1	.	.	25.1µM	.	?
CCc1cccc(CC)c1NC(=O)C1CN(S(=O)(=O)c2ccccc2)CCN1S(=O)(=O)c1ccccc1 (stereo not given)	.	.	.	.	.
Cc1ccc(C)c(S(=O)(=O)Nc2ccc(S(=O)(=O)Nc3ncccn3)cc2)c1	.	/	.	.	.
CCCCN(C(=O)c1ccc(N2CCCC2=O)cc1)c1c(N)n(Cc2ccccc2)c(=O)[nH]c1=O	.	/	.	.	.
CC(O)(CS(=O)(=O)c1cccc(C(F)(F)F)c1)C(=O)Nc1cccc(C(F)(F)F)c1 (stereo not given)	.	.	.	?	.
CSc1ccccc1NC(=O)COC(=O)/C=C/c1ccco1	.	/	/	/	.
SMILES	AmpC no deterg	Giardia FBPA inh	Sm TGR inh	AmpC detergent	RE007 growth inh
CC(=O)c1ccc(/C=C/c2nc3ccccc3n2C)o1	.	.	3.5µM	.	?
COc1ccc(C(=O)OCCN2CCOCC2)cc1OC	.	.	.	.	.
Nc1c(N(Cc2ccco2)C(=O)c2ccc(Br)cc2)c(=O)[nH]c(=O)n1Cc1ccccc1	.	/	35.5µM	.	.
COc1ccccc1N(C(=O)CCl)c1cn(C(C)=O)c2ccccc12	.	.	3.16µM	.	.
O=C(NC(=S)Nc1ccccc1)c1cc([N+](=O)[O-])ccc1N1CCOCC1	.	.	.	.	.
Cc1ccc2nc3ccc(N4CCCCCCC4)nn3c(=O)c2c1	.	.	.	.	.
CC(=O)c1ccc(NC(=O)Nc2ccc(S(=O)(=O)N3CCCC3)cc2)cc1	14µM	/	.	.	.
